# The list is not random: actives were taken first. Their share in the collection is about 4.5%.
# Beta cell apopt: beta cell apoptosis inhibition | protection from apoptosis, % (test concentration not listed) | AID 435005 | INS-1E cytokine-induced death, ATP luminescence, 48 h; percent of positive-control rescue, neutral wells zero | actives 0.8% (n = 300,000);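 active means Every replicate reaches about 75%, or at least half do and their mean reaches it too, limit read from the data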;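 further: 0% = cytokine-treated negative control wells and 100% = positive control rescue; higher means more ATP so stronger rescue from cytokine killing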
# CSC inhib: blocks cancer stem cells. cancer stem cell-like cells viability, luminescence. inhibition, % at 7.5 µM. actives 1.1% (n = 300,000). AID 2717; in the data active means inhibition above about 75%; tested in HMLE shEcad cells
# Gli-Sufu antag: Gli-Sufu pathway antagonism; Sufu-KO-LIGHT fibroblasts, Gli luciferase reporter luminescence; inhibition, % at 5 µM; actives 0.74% (n = 340,000); AID 588413;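 active means inhibition above about 55%, limit read from the data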;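 further: 0% = DMSO-treated cells and 100% = wells with medium but no cells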
# Mdm2 MdmX PPI: disrupts the human Mdm2-MdmX interaction; inhibition, % at 8 µM; O15151+Q00987; AID 485346; actives 3% (n = 330,000); SaOS-2 split-luciferase Mdm2/MdmX complementation, luminescence;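 active means inhibition of at least 50% at 8 µM in the primary screen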
# Target sequence (O15151 whole entry, looked up): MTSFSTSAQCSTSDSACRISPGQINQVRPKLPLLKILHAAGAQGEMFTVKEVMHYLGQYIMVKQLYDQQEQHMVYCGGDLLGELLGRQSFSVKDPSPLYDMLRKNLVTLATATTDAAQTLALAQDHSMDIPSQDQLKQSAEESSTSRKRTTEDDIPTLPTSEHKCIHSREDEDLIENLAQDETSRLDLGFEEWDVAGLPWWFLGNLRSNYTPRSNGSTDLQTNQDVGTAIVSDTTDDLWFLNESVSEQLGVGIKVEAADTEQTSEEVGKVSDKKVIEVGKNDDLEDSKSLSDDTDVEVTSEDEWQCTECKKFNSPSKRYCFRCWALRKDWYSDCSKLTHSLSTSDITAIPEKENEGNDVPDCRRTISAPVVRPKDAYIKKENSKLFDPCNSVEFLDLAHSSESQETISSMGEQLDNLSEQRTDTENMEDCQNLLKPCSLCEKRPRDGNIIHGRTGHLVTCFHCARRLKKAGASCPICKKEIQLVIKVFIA
# Target sequence (Q00987 whole entry, looked up): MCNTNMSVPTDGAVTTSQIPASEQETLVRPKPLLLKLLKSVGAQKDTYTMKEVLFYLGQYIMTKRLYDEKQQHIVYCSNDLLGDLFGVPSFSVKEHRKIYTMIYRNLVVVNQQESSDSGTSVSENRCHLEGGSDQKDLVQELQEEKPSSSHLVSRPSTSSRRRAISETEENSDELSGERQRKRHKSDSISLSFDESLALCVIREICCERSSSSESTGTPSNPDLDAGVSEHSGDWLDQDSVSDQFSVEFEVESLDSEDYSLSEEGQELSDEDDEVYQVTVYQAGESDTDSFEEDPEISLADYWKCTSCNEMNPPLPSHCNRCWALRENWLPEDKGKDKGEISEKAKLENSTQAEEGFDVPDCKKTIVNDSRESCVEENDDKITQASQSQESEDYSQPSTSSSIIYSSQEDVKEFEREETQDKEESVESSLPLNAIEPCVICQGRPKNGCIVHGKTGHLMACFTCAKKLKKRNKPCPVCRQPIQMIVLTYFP
# Jurkat NFkB inh: lowers PMA/ionomycin-induced NF-kB signal in Jurkat cells | PMA/ionomycin-induced NF-kB luciferase reporter, luminescence | inhibition, % at 4 µM | actives 0.53% (n = 330,000); in the data active means inhibition above about 50%
# 697 NFkB inh: inhibitors of the PMA/ionomycin-induced NF-kB reporter in 697 B cells. 697 B-cell NF-kB luciferase reporter, 16 h. inhibition, % at 4 µM. actives 0.33% (n = 330,000). AID 435022; in the data active means inhibition above about 35%
# Mdm2 MdmX conf: human Mdm2/MdmX binding inhibition, confirmed | shares compounds with Mdm2 MdmX PPI | luminescent assay | inhibition, % at 8 µM | actives 55% (n = 10,000); in the data active means inhibition above about 40%
# Full FLuc ctr: counter-screen for Mdm2/MdmX inhibitors: full-length luciferase; shares compounds with Mdm2 MdmX PPI; SaOS-2 full-length luciferase counterscreen, luminescence; inhibition, % at 8 µM; actives 77% (n = 6,200);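 active means mean inhibition at 8 µM reaching about 37%, which flags the compound as non-specific, limit read from the data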;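 further: p53-null SaOS-2 cells with luciferase driven by a doxycycline-inducible promoter; compound on cells about two nights before reading with doxycycline added after day one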
# An asterisk follows results filed as active; u = inconclusive; x = no result given.
SMILES,Beta cell apopt,CSC inhib,Gli-Sufu antag,Mdm2 MdmX PPI,Jurkat NFkB inh,697 NFkB inh,Mdm2 MdmX conf,others
Cc1ccc2cc3c(N)c(C(=O)N4CC(=O)Nc5ccccc54)sc3nc2c1,39,-7,x,64*,-12,-26,57*,Full FLuc ctr=83*
COC(=O)c1nccnc1C(=O)Nc1ccccc1N1CCOCC1,3,20,-4,1,-11,1,x,
COc1ccc(C(=O)Nc2ccc(-c3nnn(CC(=O)NCc4ccco4)n3)cc2)cc1,19,-13,0,68*,2,27,35,
CC(C)CC1NC(=O)N(CC(=O)Nc2cc(F)ccc2F)C1=O (stereo not drawn),-7,-17,-5,14,-1,12,x,
Cc1cc(-c2n[nH]c(=S)n2Cc2ccco2)n(C)n1,-4,-27,-14,62*,-10,-28,11,
O=C(N/N=C/c1sc(=O)n(Cc2ccc(Br)cc2)c1Cl)c1ccco1,42,-10,-23,59*,14,-7,3,
COCCCNC(=O)c1ccc(Cn2c(=O)c3ccccc3n(Cc3ccccc3C)c2=O)cc1,-4,7,4,36,13,-26,x,
Cc1oc(-c2ccccc2F)nc1CS(=O)(=O)CC(=O)NCCCN1CCN(C)CC1,0,2,-2,-19,6,-36,x,
O=C(/C=C/c1cc([N+](=O)[O-])ccc1OC(F)F)Nc1cccc([N+](=O)[O-])c1,x,x,25,75*,3,34,23,
Cc1cccc2c1-c1sc(C(=O)N3CCCCC3)cc1CO2,3,x,-46,-149,-104,-67,x,
CN1CCN(C(=O)CCCN2C(=O)/C(=C/c3ccc(Cl)cc3)SC2=S)CC1,-11,x,6,52*,5,-5,0,
O=C(Nc1nnc(-c2ccccc2SCc2ccccc2)s1)Nc1ccccc1F,17,-2,7,76*,-14,2,17,
O=c1oc(-c2ccccc2Br)nc2ccccc12,x,15,0,65*,2,13,50*,Full FLuc ctr=47*
CC1(C)Cc2c(sc(NC(=O)c3ccc(C(=O)c4ccccc4)cc3)c2C#N)C(C)(C)N1,-1,-6,5,52*,15,-28,35,Full FLuc ctr=95*
Cc1ccc2nc(NCC(=O)O)nc(-c3ccccc3)c2c1,3,6,-4,11,-2,-27,x,
COc1ccccc1N1CCN(C(=O)C(C)NC(=O)c2cccc([N+](=O)[O-])c2)CC1 (stereo not drawn),-1,x,27,17,13,5,x,
COc1ccc(NC(=O)c2cc3c(=O)n(C)c4ccccc4c3n2C)cc1Cl,10,30,28,62*,-1,27,26,
CC(=O)c1sc(C(=O)O)c(-c2ccco2)c1-c1ccco1,-9,-4,3,-4,0,-5,x,
COc1cccc(/C=C2/SC(=S)N(CC(=O)NNC(=O)c3ccccc3O)C2=O)c1,-1,x,-21,-30,-15,-2,x,
CN(C)CC/C=C1\c2ccc(F)cc2Sc2cc(F)c(Cl)cc21,x,83*,45,55*,-8,-4,33,
CCOc1cc(/C=N/Nc2cc(C)nc(-n3nc(C)cc3C)n2)ccc1O,99*,25,21,73*,32,-28,40,Full FLuc ctr=23
O=C(COC(=O)c1ccc(O)cc1O)NC(=O)Cc1ccccc1,x,x,-11,x,x,x,x,
c1ccc(Nc2nc(N3CCNCC3)nc(N3CCOCC3)n2)cc1,-8,-5,-1,32,-22,15,x,
Cc1ccc(/C=C/C(=O)c2ccc([N+](=O)[O-])o2)cc1,109*,35,2,100*,16,2,97*,Full FLuc ctr=58*
CCCCN(CC)CCCNC(=S)Nc1ccc2nc(N3CCN(CC)CC3)cc(C)c2c1,-5,2,-2,45,-41,7,x,
SMILES,Beta cell apopt,CSC inhib,Gli-Sufu antag,Mdm2 MdmX PPI,Jurkat NFkB inh,697 NFkB inh,Mdm2 MdmX conf,others
COc1ccc(C(=O)O/N=C(\N)c2ccc(OC)c(OC)c2)c(OC)c1,2,-9,30,75*,-35,-27,34,
CC1(C2CC2)NC(=O)N(CC(=O)Nc2ccc(C(F)(F)F)cc2)C1=O (stereo not drawn),-1,x,-8,19,-4,6,x,
O=C(CSc1nc2ccccc2c(=O)n1-c1ccc(OC(F)F)cc1)NC1CC1,1,6,-1,0,-7,-10,x,
Cc1cccc(C)c1NC(=O)CN(C)C(=O)c1ccccc1OCc1ccc(F)cc1,x,-7,-1,10,-16,6,x,
COc1ccc(-c2oc3ccccc3c2C(=O)Oc2ccccc2)cc1,3,3,-41,25,5,-8,x,
CCn1c(-c2ccccc2)c(C(=O)CCl)c2ccccc21,u,1,4,98*,5,-64,10,
NC(=O)c1sc2nc3c(c(-c4ccc(Cl)cc4)c2c1N)CCCC3,-3,-9,-26,36,16,21,x,
O=[N+]([O-])c1ccccc1/C=C/C=N/Nc1nc(N2CCCCC2)nc(N2CCCCC2)n1,2,-15,3,-19,23,13,x,
Oc1c(Cl)cc(Cl)cc1C=Nc1ccc(Br)cc1,-8,x,-94,92*,-11,-12,52*,Full FLuc ctr=60*
N/C(=N\OC(=O)c1ccc(F)cc1)c1nonc1N,-1,-9,-9,12,16,15,x,
COc1cc(C(CCN2CCCC2)c2c(OC)cc(OC)c3ccc(=O)oc23)cc(OC)c1OC (stereo not drawn),4,5,-14,-7,3,25,x,
CC(C)(C)C1=CC(O)(c2ccccc2)C=C(C(C)(C)C)C1=O,24,15,-5,-3,15,1,x,
O=C(COC(=O)c1cc(Cl)ccc1O)Nc1cc(C(F)(F)F)ccc1N1CCOCC1,2,-6,4,4,-3,-1,x,
Cn1nnnc1Sc1ncnc2scc(-c3ccc(Cl)cc3)c12,-9,83*,26,100*,8,-56,99*,Full FLuc ctr=52*
CSc1nc(N(C)NC(=O)c2ccc(Cl)cc2)c2ccccc2n1,32,20,25,62*,43,-23,56*,Full FLuc ctr=88*
Cc1cc(Nc2cccc([N+](=O)[O-])c2)c2ccccc2n1,25,5,33,-19,21,-24,x,
Cn1cccc1/C=N/NC(=O)c1cccs1,-3,-1,-20,7,-10,-37,x,
Nc1nonc1-n1nnc(C(=O)N/N=C/c2ccc(OCc3ccccc3)cc2)c1COc1ccc(F)cc1,10,26,-4,61*,-36,17,40*,Full FLuc ctr=105*
